Reference: publication PMC7819943, “Rice protein-binding microarrays: a tool to detect cis-acting elements near promoter regions in rice”
The full ranking holds about 39,000 sequences; the median of “fluorescence intensity (a.u.)” is about 4,300, and the highest 2% start at about 39,000. The sample holds the highest values, similar sequences and a random draw of the others, so the mix is not that of the screen.

The sequences below were run against T1, OsSMF1 (Oryza sativa, UniProt Q6ZLB0 1-436) (assay: protein-binding microarray (RPBM); PBS, 2% BSA, 51.3 ng/ul salmon testes DNA, 50 uM zinc acetate, 200 nM TF, 25 C, 1 h; high values mean tight binding). Settings: protein: recombinant; tags: N-terminal polyhistidine and DsRed monomer fusion (pET32a); chain copies: 2; label: CyDye5-dUTP incorporated in the synthesized complementary strand; 3' TTTTT single-stranded linker to array surface; dsDNA, one strand shown.
T1 sequence: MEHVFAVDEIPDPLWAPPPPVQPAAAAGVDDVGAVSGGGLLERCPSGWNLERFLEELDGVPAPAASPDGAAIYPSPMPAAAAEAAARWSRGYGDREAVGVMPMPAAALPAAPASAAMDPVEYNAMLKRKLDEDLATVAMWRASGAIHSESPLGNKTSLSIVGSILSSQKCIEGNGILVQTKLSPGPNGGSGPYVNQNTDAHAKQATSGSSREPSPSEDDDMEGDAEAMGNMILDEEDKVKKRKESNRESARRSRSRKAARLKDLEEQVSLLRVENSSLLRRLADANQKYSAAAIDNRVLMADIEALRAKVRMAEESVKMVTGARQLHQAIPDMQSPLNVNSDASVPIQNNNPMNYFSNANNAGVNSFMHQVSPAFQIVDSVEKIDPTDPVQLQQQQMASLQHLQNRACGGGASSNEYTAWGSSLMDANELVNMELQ
Method in brief: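 In PBS with 2% BSA, salmon testes DNA and 50 µM zinc acetate, 200 nM protein was incubated on a custom Agilent array at 25 °C for 1 h and then washed off. The array had been made double-stranded by primer extension with Cy5-dUTP and blocked with 2% BSA. The proteins were transcription factors fused N-terminally to polyhistidine and DsRed, expressed in E. coli BL21-CodonPlus and purified on Ni–NTA. The binding signal is per-feature fluorescence intensity (arbitrary units) from an Axon 4000B scanner.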
For “GCCGCCGCCGCCGCCGCCGCCGCTGTGTGTACGACTACGACGGAGTCACCTAGTGCAG”, the binding signal was 3250 fluorescence intensity (a.u.). For “CACCCACGAGCACACCCGTACCAGGGGACGAGGAGGTGGACGGAGTCACCTAGTGCAG”, the binding signal was 38300 fluorescence intensity (a.u.). With “CTAGAATGAGTGTTATGGCAGAGTGGTAGATGCTTGAAAACGGAGTCACCTAGTGCAG” the binding signal was 29600 fluorescence intensity (a.u.). “GTGGTGTTACGCTACTCGTGCAGTAGTGCCTCATCATGGGCGGAGTCACCTAGTGCAG” was tested, and the binding signal was 3500 fluorescence intensity (a.u.). “GTGATCTTTCCACATACAGAGAGAGAGAGAGCTTGGGATTCGGAGTCACCTAGTGCAG” was tested, and the binding signal was 40900 fluorescence intensity (a.u.). For “ATATGTGGGTCTCATGCTGACTCATCCGCCACGTCAGATACGGAGTCACCTAGTGCAG”, the binding signal was 42600 fluorescence intensity (a.u.). In the case of “GATGGTAGGTATGCATATGACGCATATCCTACCTGACGGACGGAGTCACCTAGTGCAG”, the binding signal is reported as 3450 fluorescence intensity (a.u.). In the case of “GGCAAATCGGTAATTGCCATGTCACAAGAGTGGCAAATAGCGGAGTCACCTAGTGCAG”, the binding signal is reported as 8900 fluorescence intensity (a.u.). “CGCTCCTCGCCGCCTTGAACCTCACAGCGAAACCTGATCACGGAGTCACCTAGTGCAG” was tested, and the binding signal was 3270 fluorescence intensity (a.u.). For “GCACCGGTTTTGATAGTTGAGGGACTTGTTGTATCTGGTTCGGAGTCACCTAGTGCAG”, the binding signal was 29200 fluorescence intensity (a.u.). In the case of “CTAATGCCACGTAAGTGCCACGTGGCATGAAAACCGGGTTCGGAGTCACCTAGTGCAG”, the binding signal is reported as 46300 fluorescence intensity (a.u.). “AGCAGAGTGATCTCTGATGGTCACGGGCCGAGAAGGGAAGCGGAGTCACCTAGTGCAG” was tested, and the binding signal was 45700 fluorescence intensity (a.u.). “ACGGTCACGGTCCGGCCGCTCTACACGTACGTAGTACGTGCGGAGTCACCTAGTGCAG” was tested, and the binding signal was 25100 fluorescence intensity (a.u.). For “GCGGCGCGACAGCGACAAAGCGCACGCGCGCGGCGAGCTGCGGAGTCACCTAGTGCAG”, the binding signal was 30800 fluorescence intensity (a.u.). In the case of “CCTCTCCAGTACGCGTCGCCCCGCCACGTCAGCGACTGGCCGGAGTCACCTAGTGCAG”, the binding signal is reported as 41600 fluorescence intensity (a.u.). In the case of “TTAGCTGGGATGAATTGGGAATGGCTGATGATTCATTGCTCGGAGTCACCTAGTGCAG”, the binding signal is reported as 3790 fluorescence intensity (a.u.). With “TGTGGTGGCGAGCGGCACGGAGGCGGGGCGGTGGAGGGAGCGGAGTCACCTAGTGCAG” the binding signal was 3980 fluorescence intensity (a.u.). “CAAGGAAGAATATGCCACCTCCACGGAGGCCGGCGGCGGCCGGAGTCACCTAGTGCAG” was tested, and the binding signal was 3710 fluorescence intensity (a.u.). With “CTCCCTAGTCCACAAAACCTAGTGACGCGGCGAAACCCAACGGAGTCACCTAGTGCAG” the binding signal was 5660 fluorescence intensity (a.u.). In the case of “ATTAACAATTCAATGGTTCTTGATGTGTTCTACTTAACCTCGGAGTCACCTAGTGCAG”, the binding signal is reported as 3260 fluorescence intensity (a.u.). With “TGAATATAAACACAACTACATTTAGCGACAGAAGAAGAACCGGAGTCACCTAGTGCAG” the binding signal was 40600 fluorescence intensity (a.u.). With “CCACCACGTACAGTGCTTTCCTAGGCAGAAGCCCACTATCCGGAGTCACCTAGTGCAG” the binding signal was 3490 fluorescence intensity (a.u.). “CCCAGCACCCTACTACACCAACATACTCCTACGTGGAGCACGGAGTCACCTAGTGCAG” was tested, and the binding signal was 6040 fluorescence intensity (a.u.). In the case of “ATAGGAAGGGAAGCAACGGAGGAGGAGATCGGCTGGTGGTCGGAGTCACCTAGTGCAG”, the binding signal is reported as 7740 fluorescence intensity (a.u.). “CCTAACCGCCCAGCAGAGGCAAAGTGTGGTCGAAACCTAGCGGAGTCACCTAGTGCAG” was tested, and the binding signal was 49500 fluorescence intensity (a.u.). With “CGACGCCGCCGAGATCGCCGTCACCCGAATCCTGCGACGCCGGAGTCACCTAGTGCAG” the binding signal was 3580 fluorescence intensity (a.u.). In the case of “CTCCGATGGAAGCCACGTCCTGTCCAATTCCCAAACTAACCGGAGTCACCTAGTGCAG”, the binding signal is reported as 4220 fluorescence intensity (a.u.). “CGCGGCACGGGGAGACGACACGTCGGATGGTTGGCAGGAGCGGAGTCACCTAGTGCAG” was tested, and the binding signal was 16400 fluorescence intensity (a.u.). In the case of “TAATAAGAGGCTGTAAGTCGGCTAAATGCTGAGGTGGAGGCGGAGTCACCTAGTGCAG”, the binding signal is reported as 8660 fluorescence intensity (a.u.). For “GATCGTCGCGTCGTCGGCGTTGGCATCGGCATCCATGTGCCGGAGTCACCTAGTGCAG”, the binding signal was 3830 fluorescence intensity (a.u.). For “TTTTGGGCCTCCTGTGACCTACATGGGCCGCACTTCTTTCCGGAGTCACCTAGTGCAG”, the binding signal was 25900 fluorescence intensity (a.u.). With “TAAATCGATCCTACGTCACATGACAGACTGGACCCTTGTCCGGAGTCACCTAGTGCAG” the binding signal was 10900 fluorescence intensity (a.u.). For “CCACGTGTCAGCATTGCCACATCAGCTTCCTCTCTCTTTTCGGAGTCACCTAGTGCAG”, the binding signal was 24100 fluorescence intensity (a.u.). In the case of “AGGTGCAGATGCTACTACTGATCTGGAACAGTGATCTCCACGGAGTCACCTAGTGCAG”, the binding signal is reported as 3180 fluorescence intensity (a.u.). With “CCCATTGCTGTCTCTACCATGTGTCATCTTCCAATAAGCACGGAGTCACCTAGTGCAG” the binding signal was 4950 fluorescence intensity (a.u.). With “GGCTGCGGCGCTGTCCCTCCGTCTGCGTGATCCGACAACCCGGAGTCACCTAGTGCAG” the binding signal was 3800 fluorescence intensity (a.u.). “AACCAACCAACCACGTCGATCGCTCGCAGTCGCCGCCGCGCGGAGTCACCTAGTGCAG” was tested, and the binding signal was 3840 fluorescence intensity (a.u.). In the case of “GCAGGCTGAATAAAACTGTATTGTCATCGATGATATTGGTCGGAGTCACCTAGTGCAG”, the binding signal is reported as 5020 fluorescence intensity (a.u.). For “AAAACAAATATAGAGGAGACAGCTCATTTTATTTCCTTGACGGAGTCACCTAGTGCAG”, the binding signal was 3340 fluorescence intensity (a.u.). In the case of “ATAAGGGCCAGCATGTACGTGACAGTGCCATTCGGGCCCACGGAGTCACCTAGTGCAG”, the binding signal is reported as 4850 fluorescence intensity (a.u.). “AAGTCAGGGTGTCCACGTCATCACCCTCCCTCTTTCTCCTCGGAGTCACCTAGTGCAG” was tested, and the binding signal was 55700 fluorescence intensity (a.u.). “CTACATATCAGGTGTCCACGTCACCCTCTCTCTTTCCCCTCGGAGTCACCTAGTGCAG” was tested, and the binding signal was 37200 fluorescence intensity (a.u.).
